# Measurements reported in PMC4336329 (PLoS ONE, 2015).
# Screen size: about 310,000 compounds; about 14,000 (4.5%) showed an effect of 50% or more. Effects have a minus sign here. Only a selection was taken, and strong results are over-represented in it overall.
# Target: human ether-à-go-go-related gene (hERG) potassium channel (human, UniProt Q12809)
# Assay: primary screen, population patch clamp on CHO cells stably expressing hERG; higher = less effect of the substance
# 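Further: peak tail current of the secondary pulse compared with the same well before compound.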
# human ether-à-go-go-related gene (hERG) potassium channel, sequence (Q12809 whole entry, looked up): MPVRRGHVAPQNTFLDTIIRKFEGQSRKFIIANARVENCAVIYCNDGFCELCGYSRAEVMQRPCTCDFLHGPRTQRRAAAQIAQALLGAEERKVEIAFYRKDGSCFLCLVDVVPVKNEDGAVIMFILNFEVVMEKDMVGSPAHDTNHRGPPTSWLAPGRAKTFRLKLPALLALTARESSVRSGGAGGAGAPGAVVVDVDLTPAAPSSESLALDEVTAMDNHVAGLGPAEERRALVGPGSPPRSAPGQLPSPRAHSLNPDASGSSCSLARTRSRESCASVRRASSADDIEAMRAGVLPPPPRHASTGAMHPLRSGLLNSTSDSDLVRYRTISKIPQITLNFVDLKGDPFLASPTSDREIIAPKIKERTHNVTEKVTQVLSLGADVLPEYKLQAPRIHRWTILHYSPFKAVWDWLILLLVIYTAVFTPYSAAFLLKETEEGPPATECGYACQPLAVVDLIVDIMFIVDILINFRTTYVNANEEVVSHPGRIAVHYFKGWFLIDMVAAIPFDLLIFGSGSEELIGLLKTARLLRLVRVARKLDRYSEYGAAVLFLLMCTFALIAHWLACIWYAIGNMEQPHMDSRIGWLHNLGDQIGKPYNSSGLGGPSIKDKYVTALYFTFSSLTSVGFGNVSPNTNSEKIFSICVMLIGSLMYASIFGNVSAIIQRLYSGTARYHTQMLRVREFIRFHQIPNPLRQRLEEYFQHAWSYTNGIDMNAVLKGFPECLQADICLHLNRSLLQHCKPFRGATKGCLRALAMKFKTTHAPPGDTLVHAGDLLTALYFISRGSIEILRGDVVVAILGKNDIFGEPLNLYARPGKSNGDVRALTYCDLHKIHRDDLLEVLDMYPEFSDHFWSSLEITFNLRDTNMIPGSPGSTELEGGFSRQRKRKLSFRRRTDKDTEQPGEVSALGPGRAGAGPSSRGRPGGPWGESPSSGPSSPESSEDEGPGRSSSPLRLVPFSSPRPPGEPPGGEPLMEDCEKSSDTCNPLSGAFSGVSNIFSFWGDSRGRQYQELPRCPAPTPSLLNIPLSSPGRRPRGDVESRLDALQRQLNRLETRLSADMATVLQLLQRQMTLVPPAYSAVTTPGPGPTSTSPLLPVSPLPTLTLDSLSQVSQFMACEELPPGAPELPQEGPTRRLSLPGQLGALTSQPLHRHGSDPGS
row,Compound,"hERG current change (%, negative = inhibition) at 10uM [%]"
1,N/C(Cc1ccc([N+](=O)[O-])cc1)=N\OC(=O)C1CCCCC1,-3.44
2,CC(=O)c1cccc(NC(=O)C(C)OC(=O)Cc2c[nH]c3ccccc23)c1 (stereo not drawn),-2.32
3,CC1CCC(C(C)C)C(OC(=O)C[n+]2cccc(C(N)=O)c2)C1.[Cl-] (stereo not drawn),7.66
4,O=C(CN1CCN(c2ccccn2)CC1)Nc1ccc(OC(F)(F)F)cc1,-29.9
5,Cc1cccc(NC(=O)CCS(=O)(=O)c2cccc3nonc23)c1C,7.7
6,CCCNS(=O)(=O)c1ccc(OCC(=O)N2CCC(C(=O)OCC)CC2)cc1,-12.6
7,Cc1ccc(OCc2nc(C#N)c(N3CCCC3)o2)cc1,-62.8
8,O=[N+]([O-])c1ccc(-c2ccc(S(=O)(=O)N3CCOCC3)cc2)cc1,-29.8
9,CC(CNC(=O)CCS(=O)(=O)c1ccc2c(c1)NC(=O)CO2)c1ccccc1 (stereo not drawn),-6.68
10,Cc1ccccc1-c1cc(C(=O)NCC2CC2)n(CC2CC(c3cccnc3)=NO2)n1 (stereo not drawn),-20
11,Cc1ccc2c(c1)N(C)/C(=C/c1cccc[n+]1C)S2.[I-],-47.5
12,OCCC#Cc1ccc(CN2CCN(C3CCCCC3)C(CCO)C2)cc1 (stereo not drawn),-0.113
13,Cc1cc(C)nc(NS(=O)(=O)c2ccc(N3Cc4ccccc4C3=O)cc2)n1,12.2
14,CCOC(=O)c1sc(NC(=O)CCN2CCN(CC)CC2)c(C(=O)OCC)c1C,-88.9
15,O=C1c2ccccc2C(=O)N1CCCc1cn(C[C@H]2CC[C@@H]([C@@H]3CC[C@H](Cn4cc(CCCN5C(=O)c6ccccc6C5=O)nn4)O3)O2)nn1,-23.8
16,Cn1c(O)c(/C=C2\C=NN=C2c2ccccc2)sc1=S,0.793
17,COC(=O)C1=C(c2ccc(F)cc2OCc2ccccc2)C[C@@H]2CC[C@H]1N2C,-52
18,COCCNC(=S)NC1CC2CCCC(C1)N2Cc1cccs1 (stereo not drawn),-26.7
19,Cc1ccc2nc(N3CCN(c4ccccc4)CC3)c(C=O)c(=O)n2c1,11.5
20,CC1(C)CCCC2=C1CC1C(=O)N(Cc3cccnc3)C(=O)C1C2 (stereo not drawn),-5.71
21,COc1ccc(C(=O)C2CCCN(Cc3ccc(C)s3)C2)c(OC)c1 (stereo not drawn),-53.7
22,N=c1c(C(=O)NCC2CCCO2)cc2c(=O)n3ccccc3nc2n1Cc1ccco1 (stereo not drawn),-78.7
23,COc1ccc(CNC(=O)CN(Cc2ccccc2)C(=O)c2csnn2)cc1,-32.3

row,Compound,"hERG current change (%, negative = inhibition) at 10uM [%]"
1,COc1ccc(-c2csc(Nc3cccc(C)n3)n2)cc1C,5.87
2,COc1ccc(C(CNC(=O)c2cccc(NS(=O)(=O)c3ccc(Br)cc3)c2)N(C)C)cc1 (stereo not drawn),-61.5
3,Cc1ccc(-c2nnc(N3CCN(c4ccccn4)CC3)c3ccccc23)cc1,-46.3
4,COc1ccc(Cl)cc1C(=O)N1CCN=C1SC,21.3
5,Cc1cccc(C)c1OCC(O)CN1CCN(c2ccccn2)CC1 (stereo not drawn),-35.5
6,Cc1cccc(N2CCN(C(=O)CSCc3c(C)noc3C)CC2)c1C,-14.9
7,O=C(O)CSc1nnc(COc2cccc3ccccc23)n1Cc1ccccc1,21.3
8,C[C@@H](C(=O)Nc1ccc2ccccc2c1)[C@H]1C[C@]1(C)[C@H](NC(=O)c1cnccn1)c1ccccc1,-4.43
9,Cc1cc(=O)oc2cc(OCC(=O)OCC(=O)Nc3ccccc3C(C)C)ccc12,3.47
10,COc1ccccc1C(=O)Nc1ccnn1C1CCN(Cc2cnn(C)c2C)CC1,-63.7
11,CCOc1ccccc1NC(=O)CSc1ccc(-c2ccco2)nn1,-16.6
12,Cc1cc(Br)ccc1OCC(=O)N1CCCCCC1,-12.1
13,C#CCSc1nc(-c2ccccc2)cc(C(F)(F)F)c1C#N,7.12
14,CCc1nnc(SCC(=O)Nc2ccccc2)n1CC1CCCO1 (stereo not drawn),2.61
15,CCOC(=O)N1CCN(C(=O)C2CCN(C(=O)c3ccc(C(C)(C)C)cc3)CC2)CC1,-31
16,CCOCCCn1c(SCC(=O)Nc2ccccc2)nc2ccccc2c1=O,-29.4
17,COC(=O)Cc1ccc(NC(=S)NCc2ccc(OC)cc2)cc1,-18.2
18,Cc1ccc2c(CN3CCN(S(=O)(=O)/C=C/c4ccccc4)CC3)cc(=O)oc2c1,-72.4
19,O=C1NC(=O)[C@]2(Cc3ccccc3N3CCN(c4ccccc4)CC32)C(=O)N1c1ccccc1 (stereo partly drawn),-7.93
20,COC(=O)c1nn(-c2c(C)n(C)n(-c3ccccc3)c2=O)cc1O,5.84
21,Br.CC(C)CCC1CC(CSC(=N)N)OC1=O (stereo not drawn),-14
22,O=C(NN1C(=O)c2ccccc2NC1c1ccco1)c1ccccc1 (stereo not drawn),-0.469
23,C=CCn1cnc2scc(-c3ccc(C)cc3)c2c1=O,-10.4

row,Compound,"hERG current change (%, negative = inhibition) at 10uM [%]"
1,COc1ccc(OC)c(N=Cc2c(O)c3ccccc3oc2=O)c1,12.9
2,CCOCCCn1c(=NC(C)=O)c(C#N)cc2c(=O)n3ccccc3nc21,-15.4
3,COc1cccc(-n2c(C)n[nH]c2=O)c1,14.1
4,CCOc1ccc(/C=N/NC(=O)C2CC2)cc1OC,18.3
5,O=C(c1ccc(Oc2ccc(Cl)cc2)c([N+](=O)[O-])c1)N1CCCC1,-63
6,Cc1nc2cc(-c3ccc(Cl)cc3)nn2c(C)c1CCC(=O)NC(C)c1ccc2c(c1)OCCO2 (stereo not drawn),-23.8
7,COc1ccc(C(CCN2CCOCC2)c2c(OC)cc(OC)c3c(C)cc(=O)oc23)cc1 (stereo not drawn),-69.2
8,O=C(c1ccco1)N1CCN(C(=O)C2CC(c3ccc(Cl)cc3)=NO2)CC1 (stereo not drawn),-76.2
9,COCCCn1c(SCC(=O)Nc2nnc(C)s2)nnc1-c1ccoc1C,4.33
10,COC(=O)c1[nH]c2ccc(C)cc2c1NC(=O)CCN1CCN(Cc2ccc3c(c2)OCO3)CC1,-66.1
11,N#Cc1ccccc1NC(=O)CSc1nnc(-c2ccccc2)n1-c1ccccc1,2.09
12,CCC(=O)N1CCN(C(=O)c2ccccc2)CC1,1.82
13,COc1ccc(N(CC(=O)N2CCN(C)CC2)S(=O)(=O)c2cc(C)ccc2OC)cc1Cl,-60.3
14,COc1ccc(C(=O)c2cc([N+](=O)[O-])ccc2N2CCOCC2)cc1,-23.5
15,Cc1cccc(NC(=O)c2cc(-c3cc(Cl)ccc3O)n[nH]2)c1,18.2
16,COc1ccc(C(CNC(=O)c2ccc(-c3ccccc3Cl)o2)N2CCOCC2)cc1 (stereo not drawn),-23.7
17,COC(=O)c1ccc(NC(=O)CSc2nnc(C3CC3)n2C)cc1,-4.59
18,Cc1ccc(-n2c(=O)cc(N3CC(C)CC(C)C3)[nH]c2=O)cc1 (stereo not drawn),23.7
19,CCC(c1nnnn1Cc1ccc(F)cc1)N(CCCO)Cc1cc2cc3c(cc2[nH]c1=O)OCO3 (stereo not drawn),-17.5
20,CC(NS(=O)(=O)c1ccc(NC(=O)N2CCCCC2)cc1)c1ccccc1 (stereo not drawn),3.56
21,COc1ccc(NC(=O)/C(N=Nc2cc(S(=O)(=O)Nc3ccc(OC)cc3)ccc2OC)=C(\C)O)cc1,24.2
22,N#Cc1ccc(NC(=O)CCc2ccc(S(=O)(=O)N3CCOCC3)cc2)cc1,-51.5
23,Cc1ccc2nc(C)cc(N/N=C/c3cccc(O)c3)c2c1,12.4

row,Compound,"hERG current change (%, negative = inhibition) at 10uM [%]"
1,Cc1cccc(NC(=O)CCc2nnc3ccc(NCc4ccco4)nn23)n1,6.78
2,COC(=O)C1=C(C)N(c2ccc(C(=O)OC)cc2)C(=O)C1,22.3
3,CC1=NN(c2cccc(F)c2)C(=O)/C1=C/c1ccc(N(C)C)cc1,6.38
4,CCCOc1ccc(S(=O)(=O)N2CCOCC2)cc1[N+](=O)[O-],-57.8
5,CCOc1cccc(CN2CCC(n3nccc3NC(=O)C3CCCC3)CC2)c1,-55.3
6,CSCC(C)N1CCC(CO)(CCc2ccccc2)CC1 (stereo not drawn),-29.4
7,NC(=O)COc1cccc(/C=N/NC(=O)c2ccc(-n3cccc3)cc2)c1,13.5
8,CCCn1ncc(CN2CCC(n3nccc3NC(=O)c3ccccc3Cl)CC2)c1C,-75.8
9,NC(=O)c1ccc(NC(=O)COC(=O)CNC(=O)c2sc3ccccc3c2Cl)cc1,-12.8
10,COc1ccc(C2=NN(C(=O)CN3CCCCC3)C(c3ccc(OC)cc3)C2)cc1 (stereo not drawn),-40.1
11,C[C@@H](CN1C2=NC[C@H](Cc3ccc(O)cc3)N2C[C@H]1Cc1ccc(O)cc1)NC(=O)CCC1CCCCC1,-10.3
12,Cc1nc(SCC(=O)N2CC(=O)Nc3ccccc32)c2c(C)c(C)sc2n1,-5.65
13,Nc1[nH]c2cc([N+](=O)[O-])ccc2c1-c1ccccn1,20.1
14,COc1ccc(OC)c(N(CC(=O)NCc2ccccc2)S(=O)(=O)c2ccc(OC)c(OC)c2)c1,18.3
15,CCC(=O)N=c1sc2c(OC)ccc(OC)c2n1C,11
16,CCC(Sc1ccc2nnc(-c3ccc(F)cc3)n2n1)C(=O)OC (stereo not drawn),-48.3
17,COc1ccc(C(C)(C)C)cc1NC(=O)c1cccc(S(=O)(=O)N2CCN(C(C)=O)CC2)c1,11.5
18,Cc1ccc(NC(=O)CSc2nc3ccccc3c3nc(CCn4cncc4C)nn23)c(C)c1,2.77
19,Cc1sc2ncnc(N3CCN(S(=O)(=O)c4ccc(F)cc4)CC3)c2c1C,-50.9
20,CCOC(=O)N1CCN(S(=O)(=O)c2ccc(C(=O)N(CCN(C)C)c3nc4c(C)cccc4s3)cc2)CC1.Cl,-37.5
21,O=C(CCN1CCN(c2ccccc2F)CC1)Nc1ccc2c(c1)OCO2,-27.6
